A short description of experiment [1]: antimalarial activity against Dd2 strain (AID 2302;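 active means growth inhibition above 50% at the single 2 µM test dose, taken to imply half-maximal potency below 2 µM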;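 further: 0% = DMSO untreated growth and 100% = chloroquine plus artemisinin killed control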). The conditions noted are these: P. falciparum Dd2 in RBCs, LDH growth readout, 72 h; at 2 µM; hits give high values.
Experiment [2] is described as follows: human hepatoma cell viability loss – ATP luminescence, cytotoxicity control for P. falciparum antimalarial project, primary screen (AID 2303;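 active means inhibition above 50%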;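 further: 0% = DMSO wells and 100% = digitonin-killed cells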). Conditions: HepG2 viability, 24-48 h, at 10 µM, hits give high values.
The target of experiment [3] is L-lactate dehydrogenase (Plasmodium falciparum (isolate CDC / Honduras)) (UniProt Q27743). Put plainly: PfLDH activity inhibition – cell lysate, 3D7 strain, counter-screen for P. falciparum growth inhibition project (AID 2304).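 Further: 0% = vehicle and 100% = reference inhibitor.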 The conditions noted are these: P. falciparum 3D7 crude extract, LDH APAD/NBT absorbance; at 2 µM; hits give high values. In general terms: Counterscreens check selectivity or assay interference.

A short description of experiment [4]: inhibition of 3D7 malaria parasite growth – strain 3D7 (AID 2306).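 Further: 0% = DMSO wells and 100% = chloroquine plus artemisinin control wells.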 The conditions noted are these: P. falciparum 3D7 erythrocytic growth, LDH absorbance, 72 h; at 2 µM; hits give high values.
In experiment [5] the target is Calcium-dependent protein kinase 1 (Plasmodium falciparum (isolate 3D7)) (UniProt P62344). Put plainly: PfCDPK1 kinase inhibitors, biochemical, TCAMS library (AID 1159585; cut-off not given, nearly all actives have IC50 up to about 0.98 µM;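 further: inhibitors leave more ATP so luminescence rises with inhibition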). The conditions noted are these: recombinant PfCDPK1, Kinase-Glo ATP depletion luminescence. (In general: Kinase-Glo measures the ATP left after a reaction by luminescence.)
Experiment [6] concerns the target Plasmodium falciparum protein kinase 6 (PK6, PF3D7_1337100) (UniProt Q8IDW1). Put plainly: PfPK6 kinase inhibitors, biochemical, TCAMS library (AID 1159586). Conditions: recombinant PfPK6, Kinase-Glo ATP depletion luminescence.
In experiment [7] the target is Protein kinase 7 (PK7), Plasmodium falciparum 3D7 (PF3D7_0213400) (UniProt Q7YTF7). Put plainly: inhibition of Plasmodium PK7 catalytic activity – biochemical, TCAMS antimalarial set, Kinase-Glo luminescence (AID 1159587). The conditions noted are these: recombinant PfPK7, Kinase-Glo ATP depletion luminescence.
Experiment [8] has as its target Calcium-dependent protein kinase 4 (Plasmodium falciparum (isolate 3D7)) (UniProt Q8IBS5). Put plainly: PfCDPK4 kinase inhibitors, biochemical, TCAMS library (AID 1159588; cut-off not given, nearly all actives have IC50 up to about 0.91 µM). Conditions: recombinant PfCDPK4, Kinase-Glo ATP depletion luminescence.

A number with no mark means an inactive call. For part of these data: Entries with a potency or affinity are not part of this list. Active and inactive are the calls of the source. Unless noted, how the calls were made is not given here.

Chain of Protein kinase 7 (PK7), Plasmodium falciparum 3D7 (PF3D7_0213400) (Q7YTF7 1-343): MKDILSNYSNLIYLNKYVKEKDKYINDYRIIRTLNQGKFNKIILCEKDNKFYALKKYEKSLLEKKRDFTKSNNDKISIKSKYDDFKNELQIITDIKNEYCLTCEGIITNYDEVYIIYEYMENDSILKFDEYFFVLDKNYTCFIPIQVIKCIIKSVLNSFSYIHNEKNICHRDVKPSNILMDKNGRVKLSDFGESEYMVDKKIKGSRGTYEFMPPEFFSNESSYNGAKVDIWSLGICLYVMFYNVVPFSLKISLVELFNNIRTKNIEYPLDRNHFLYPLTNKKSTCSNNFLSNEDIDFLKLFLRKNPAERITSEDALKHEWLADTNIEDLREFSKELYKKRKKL
Chain of Plasmodium falciparum protein kinase 6 (PK6, PF3D7_1337100) (Q8IDW1 1-305): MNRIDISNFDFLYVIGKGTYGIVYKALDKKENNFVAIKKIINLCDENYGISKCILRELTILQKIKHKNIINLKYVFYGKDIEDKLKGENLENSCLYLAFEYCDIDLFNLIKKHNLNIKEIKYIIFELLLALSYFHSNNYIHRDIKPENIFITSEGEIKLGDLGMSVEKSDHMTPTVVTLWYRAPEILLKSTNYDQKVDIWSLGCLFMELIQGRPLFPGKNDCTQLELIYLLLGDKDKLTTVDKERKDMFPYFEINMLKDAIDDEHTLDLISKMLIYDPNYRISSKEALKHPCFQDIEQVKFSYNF
Chain of L-lactate dehydrogenase (Plasmodium falciparum (isolate CDC / Honduras)) (Q27743 whole entry, looked up): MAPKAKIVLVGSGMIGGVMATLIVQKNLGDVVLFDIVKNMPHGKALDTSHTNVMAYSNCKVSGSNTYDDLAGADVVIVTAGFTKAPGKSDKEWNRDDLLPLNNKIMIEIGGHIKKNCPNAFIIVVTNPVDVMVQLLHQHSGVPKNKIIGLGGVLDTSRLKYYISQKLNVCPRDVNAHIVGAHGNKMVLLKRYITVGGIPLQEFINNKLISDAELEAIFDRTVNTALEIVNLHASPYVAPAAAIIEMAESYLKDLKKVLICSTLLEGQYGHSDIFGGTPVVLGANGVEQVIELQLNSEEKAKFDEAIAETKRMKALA
Chain of Calcium-dependent protein kinase 4 (Plasmodium falciparum (isolate 3D7)) (Q8IBS5 whole entry, looked up): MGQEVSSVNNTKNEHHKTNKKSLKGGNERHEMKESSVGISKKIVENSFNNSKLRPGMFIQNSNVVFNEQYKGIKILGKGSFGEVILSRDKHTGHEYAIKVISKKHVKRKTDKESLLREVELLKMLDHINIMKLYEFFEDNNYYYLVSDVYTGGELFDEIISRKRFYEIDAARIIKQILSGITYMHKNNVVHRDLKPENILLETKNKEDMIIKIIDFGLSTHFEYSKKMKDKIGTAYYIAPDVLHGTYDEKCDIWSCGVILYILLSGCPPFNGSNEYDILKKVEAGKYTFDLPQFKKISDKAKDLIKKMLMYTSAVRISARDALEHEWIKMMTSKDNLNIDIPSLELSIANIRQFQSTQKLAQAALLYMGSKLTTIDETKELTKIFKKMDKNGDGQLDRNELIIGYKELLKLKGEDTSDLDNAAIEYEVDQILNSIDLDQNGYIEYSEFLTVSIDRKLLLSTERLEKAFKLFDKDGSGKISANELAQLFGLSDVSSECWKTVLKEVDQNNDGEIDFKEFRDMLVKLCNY
Chain of Calcium-dependent protein kinase 1 (Plasmodium falciparum (isolate 3D7)) (P62344 whole entry, looked up): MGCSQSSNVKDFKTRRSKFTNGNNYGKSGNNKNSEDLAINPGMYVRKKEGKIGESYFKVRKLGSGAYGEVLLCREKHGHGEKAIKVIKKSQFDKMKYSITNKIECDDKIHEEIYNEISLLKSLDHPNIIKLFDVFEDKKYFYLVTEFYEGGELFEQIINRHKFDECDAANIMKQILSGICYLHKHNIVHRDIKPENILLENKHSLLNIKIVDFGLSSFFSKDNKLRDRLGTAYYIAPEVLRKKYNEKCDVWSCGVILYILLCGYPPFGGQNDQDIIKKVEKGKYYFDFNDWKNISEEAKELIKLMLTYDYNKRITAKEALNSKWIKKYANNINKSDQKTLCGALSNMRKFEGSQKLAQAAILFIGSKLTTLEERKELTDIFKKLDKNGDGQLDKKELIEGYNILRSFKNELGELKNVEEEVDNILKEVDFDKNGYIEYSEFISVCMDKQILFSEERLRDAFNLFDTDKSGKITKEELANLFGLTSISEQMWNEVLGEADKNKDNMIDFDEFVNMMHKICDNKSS

As a reminder, the inhibition is the drop in the measured response relative to a control, in per cent. Regarding `NC(=O)CCC(NC(=O)CNC(=O)Nc1cccc(C(F)(F)F)c1)C(=O)O` (stereo not drawn), the growth inhibition in experiment [1] is 93% (active); in experiment [4] it was 97% (active). Also, the inhibition is 1% in experiment [2] and 4% in experiment [3]. The outcome in experiment [5], in experiment [6], in experiment [7] and in experiment [8] was inactive.

As for `CCOc1cc(C(=O)NCc2ccc(Cl)c(Cl)c2)ccc1-c1nc2ccc(Cl)cc2[nH]1`, the values for the growth inhibition in experiment [1] and in experiment [4] were 4% and 97% (active), respectively. In addition, the inhibition in experiment [2] is 10%; in experiment [3], -2%. Also, the result in experiment [5], in experiment [6], in experiment [7] and in experiment [8] was inactive.

As for `CN1CCC(C(=O)Nc2cccc(-c3ccc(-c4nc5ccc(C(F)(F)F)cc5[nH]4)cc3)c2)CC1`, the values for the growth inhibition in experiment [1] and in experiment [4] were 99% (active) and 100% (active), respectively. The inhibition is 38% in experiment [2] and -4% in experiment [3]. The result in experiment [5], in experiment [6], in experiment [7] and in experiment [8] was inactive.

In the case of `COc1cccc(C=NNc2cc(C)nc3ccccc23)c1`, the values for the growth inhibition in experiment [1] and in experiment [4] were 46% and 101% (active), respectively. Also, the values for the inhibition in experiment [2] and in experiment [3] were 16% and -8%, respectively. Moreover, the outcome in experiment [5], in experiment [6], in experiment [7] and in experiment [8] was inactive.

`CN(C)CCn1c(=N)n(CC(O)c2ccc(Cl)c(Cl)c2)c2ccccc21` (stereo not drawn): the growth inhibition is 6% in experiment [1] and 99% (active) in experiment [4]. In addition, the inhibition in experiment [2] is 20%; in experiment [3], -2%. Further, the result in experiment [5], in experiment [6], in experiment [7] and in experiment [8] was inactive.

For `Fc1cccc(COc2ccc(Nc3ncnc4sc(C#C[C@H]5CC[C@H](CN6CCOCC6)N5)cc34)cc2Cl)c1`, the growth inhibition in experiment [1] was 23%; in experiment [4], 92% (active). For the same molecule, the inhibition is 16% in experiment [2] and -10% in experiment [3]. Also, the result in experiment [5], in experiment [6], in experiment [7] and in experiment [8] was inactive.

As to `O=C(/C=C/c1ccc(Cl)c(Cl)c1)NCCCCCN1CCCN(C(=S)Nc2ccc(Cl)c(Cl)c2)CC1`, the growth inhibition is -3% in experiment [1] and 96% (active) in experiment [4]. The inhibition in experiment [2] is 16%; in experiment [3], -3%. Moreover, the result in experiment [5], in experiment [6], in experiment [7] and in experiment [8] was inactive.

Take `CC(C)(C)c1ccc(/C=C/C(=O)NCCCCCN2CCC(c3c[nH]c4ccccc34)CC2)cc1`: the growth inhibition in experiment [1] is 12%; in experiment [4] it was 91% (active). For the same molecule, the inhibition in experiment [2] is 70% (active); in experiment [3] it was 8%. Further, the outcome in experiment [5], in experiment [6], in experiment [7] and in experiment [8] was inactive.

Take `CN1CCCC(CN2CCN(Cc3ccc(-c4ccc(-c5nc6ccc(F)cc6[nH]5)s4)cc3)CC2)C1` (stereo not drawn): the growth inhibition in experiment [1] is 100% (active); in experiment [4] it was 101% (active). In addition, the figures for the inhibition in experiment [2] and in experiment [3] were 73% (active) and -2%, respectively. Further, the outcome in experiment [5], in experiment [6], in experiment [7] and in experiment [8] was inactive.

On to `Cc1cccc2[nH]c(-c3cccc(-c4ccc(C(=O)NCc5nccn5C)cc4)c3)nc12`, for which the values for the growth inhibition in experiment [1] and in experiment [4] were 9% and 100% (active), respectively. The results for the inhibition in experiment [2] and in experiment [3] were 18% and 1%, respectively. Also, the outcome in experiment [5], in experiment [6], in experiment [7] and in experiment [8] was inactive.

For `CCN(CCCN1CCCCC1)c1cc(C)nc(Nc2ccc(C)cc2C)n1`, the growth inhibition in experiment [1] is 35%; in experiment [4], 91% (active). Further, the inhibition in experiment [2] is 33%; in experiment [3], 6%. The outcome in experiment [5], in experiment [6], in experiment [7] and in experiment [8] was inactive.

For `O=S(=O)(c1ccccc1)C1CC1`, the values for the growth inhibition in experiment [1] and in experiment [4] were 65% (active) and 89% (active), respectively. For the same molecule, the inhibition in experiment [2] is -3%; in experiment [3] it was 7%. For the same molecule, the result in experiment [5], in experiment [6], in experiment [7] and in experiment [8] was inactive.

In the case of `Cc1c(CN2CCC(N3CCC(C(=O)NC4CC4)CC3)CC2)[nH]c2c(Cl)cccc12`, the growth inhibition was 3% in experiment [1] and 92% (active) in experiment [4]. Moreover, the inhibition is 22% in experiment [2] and 1% in experiment [3]. Also, the outcome in experiment [5], in experiment [6], in experiment [7] and in experiment [8] was inactive.

As for `O=C(/C=C/c1ccc(Cl)c(Cl)c1)NCCCCCN1CCCN(C(=O)Nc2cc(Cl)nc(Cl)c2)CC1`, the growth inhibition in experiment [1] was 3%; in experiment [4], 103% (active). For the same molecule, the inhibition is 8% in experiment [2] and -1% in experiment [3]. Besides, the outcome in experiment [5], in experiment [6], in experiment [7] and in experiment [8] was inactive.

`c1ccc(Oc2ccc(Nc3ccnc(Nc4cccc(CNCCCN5CCOCC5)c4)n3)cc2)cc1`: the growth inhibition in experiment [1] is 50% (active); in experiment [4], 100% (active). The inhibition in experiment [2] and in experiment [3] was -1% in each case. The result in experiment [5], in experiment [6], in experiment [7] and in experiment [8] was inactive.

For the molecule `Cc1ccc(N2CCN(CCCCNC(=O)c3ccc(NC(=O)c4ccc(Cl)cc4)cc3)CC2)c(C)c1`, the growth inhibition in experiment [1] is 20%; in experiment [4], 95% (active). Further, the inhibition in experiment [2] was 30%; in experiment [3] it was 7%. The result in experiment [5], in experiment [6], in experiment [7] and in experiment [8] was inactive.

`COc1cc(C(F)(F)F)nc2c(CNCCCNc3cc(=O)c4ccccc4[nH]3)scc12`: the growth inhibition in experiment [1] was 16%; in experiment [4], 92% (active). The inhibition was -7% in experiment [2] and -2% in experiment [3]. In addition, the outcome in experiment [5], in experiment [6], in experiment [7] and in experiment [8] was inactive.

Regarding `CCOC(=O)N1CCN(CCCNc2c3ccc(Cl)cc3nc3ccc(OC)cc23)CC1`, the growth inhibition was 100% (active) in experiment [1] and 101% (active) in experiment [4]. Besides, the figures for the inhibition in experiment [2] and in experiment [3] were 52% (active) and 3%, respectively. Besides, the result in experiment [5], in experiment [6], in experiment [7] and in experiment [8] was inactive.

Regarding `COc1cc(OC)c2c(C)cc(NCCCn3ccnc3)nc2c1`, the results for the growth inhibition in experiment [1] and in experiment [4] were 22% and 102% (active), respectively. The inhibition is 6% in experiment [2] and -2% in experiment [3]. Further, the result in experiment [5], in experiment [6], in experiment [7] and in experiment [8] was inactive.

For `CNC(=O)CC(=O)NCCc1ccc(Cl)cc1`, the growth inhibition was 1% in experiment [1] and 99% (active) in experiment [4]. In addition, the inhibition in experiment [2] is -7%; in experiment [3], 6%. Besides, the outcome in experiment [5], in experiment [6], in experiment [7] and in experiment [8] was inactive.

For the molecule `Cc1cn(CC(=O)Nc2cccc(-c3cccc(-c4nc5c(C)cccc5[nH]4)c3)c2)c(=O)[nH]c1=O`, the growth inhibition in experiment [1] and in experiment [4] was 100% (active) throughout. In addition, the results for the inhibition in experiment [2] and in experiment [3] were 2% and 5%, respectively. Further, the result in experiment [5], in experiment [6], in experiment [7] and in experiment [8] was inactive.

For the origin of these results see PubChem BioAssay.
